Reference: PubChem BioAssay (Tox21)
Where “and” joins values, the source holds several entries; their conditions need not be identical. Equal values may be shown once. Unmarked numbers belong to inactive results. Records with an inconclusive call do not appear. Entries that show only a call come without a potency. Calls of active or inactive are those of the source. Unless noted, calls come from the whole dose curve; as a rule, active = well fitted curve in the direction sought with a large enough effect in the repeat runs; inconclusive = weak or mixed curves; inactive = no such curve, though single readings can be large; an effect the other way counts as inactive or inconclusive.

How the values were obtained:
[1] = qHTS assay for small molecules that induce genotoxicity in human embryonic kidney cells expressing luciferase-tagged ATAD5 - cell viability (AID 651634; calls by dose curve; note: nearly all actives have a fitted effect of over 25% in size; note: potency is the fitted concentration of half-maximal effect)
How it was run: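 Seeding of 2,000 HEK293T ATAD5-luciferase cells per well preceded pin-tool compound transfer. Plates sat 15.5 hr at 37C under 5% CO2, then fluorescence was read after 30 min with CellTiter-Fluor.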

[2] = qHTS assay for small molecule disruptors of the mitochondrial membrane potential - cell viability (AID 720634; calls by dose curve;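 note: human HepG2 liver cancer cells; nearly all actives have a fitted effect of over 20% in size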)
How it was run: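 Measuring cytotoxicity alongside mitochondrial potential, the screen quantified ATP by luminescence in HepG2 cells after 1 hr compound incubation and a 30 min room-temperature CellTiter-Glo step.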

[3] = qHTS assay for small molecule disruptors of the mitochondrial membrane potential (AID 720635); note: potency is the fitted concentration of half-maximal effect
How it was run: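 HepG2 cells exposed to compound 1 hr at 37C, then Mito-MPS dye 30 min. Ratio read of aggregate (540/590 nm) versus monomer (490/535 nm) fluorescence.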

[4] = qHTS assay to test for compound auto fluorescence at 590 nm (red) in HepG2 cells (AID 720674)
How it was run: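 Fluorescence at 590 nm emission following 540 nm excitation was recorded from HepG2 wells one hour after compound transfer, with DMSO-only wells as vehicle and Rose Bengal sodium equivalency as the scale.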

[5] = qHTS assay to test for compound auto fluorescence at 460 nm (blue) in HEK293 cells (AID 720678)
How it was run: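 Intrinsic compound fluorescence is recorded in live HEK293 cultures after overnight incubation at 37C, 5% CO2, using excitation 405 nm and emission 460 nm. Values are referenced to triamterene.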

[6] = qHTS assay to test for compound auto fluorescence at 590 nm (red) in HEK293 cells (AID 720679)
How it was run: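 Red autofluorescence, HEK293 cells: 2,000 cells/well; attach 4-5 hr 37C; add 23 nL cpd or DMSO; incubate o/n 37C 5% CO2; read Ex540/Em590; Rose Bengal sodium reference.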

[7] = qHTS assay to test for compound auto fluorescence at 460 nm (blue) in HEK293 cell free culture (AID 720681)
How it was run: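 Compounds were added to cell-free DMEM with 10% FBS and fluorescence read directly. The blue channel used 405 nm excitation and 460 nm emission, with triamterene as the reference fluorophore.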

[8] = qHTS assay to test for compound auto fluorescence at 590 nm (red) in HEK293 cell free culture (AID 720683)
How it was run: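 Cell-free wells of DMEM with 10% FBS received compound, and intrinsic fluorescence was read at excitation/emission 540/590 nm. Values expressed as equivalence to Rose Bengal sodium.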

[9] = qHTS assay to test for compound auto fluorescence at 590 nm (red) in HepG2 cell free culture (AID 720684)
How it was run: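 Compound was pinned into wells holding MEM with 10% FBS and no cells, and red fluorescence was read at Ex/Em 540/590 nm. Signal is expressed as auto fluorescence equivalency relative to Rose Bengal sodium.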

[10] = qHTS assay to test for compound auto fluorescence at 460 nm (blue) in HepG2 cell free culture (AID 720685)
How it was run: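 Compound (23 nL) or DMSO pinned into cell-free MEM with 10% FBS; blue fluorescence read at 405/460 nm excitation/emission, expressed as auto-fluorescence equivalency to triamterene.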

[11] = qHTS assay to test for compound auto fluorescence at 535 nm (green) in HepG2 cell free culture (AID 720686)
[12] = qHTS assay to test for compound auto fluorescence at 460 nm (blue) in HepG2 cells (AID 720687)
How it was run: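 HepG2 cells in MEM with 10% FBS, attached overnight at 37 C, were exposed to compound or DMSO for 1 hr at 37 C, 5% CO2. Blue fluorescence was read at 405/460 nm, with triamterene as reference fluorophore.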

[13] = target: Glucocorticoid receptor (Homo sapiens) (UniProt P04150); test: qHTS assay to identify small molecule agonists of the glucocorticoid receptor (GR) signaling pathway (AID 720691; active = well fitted activation curve with a large enough effect in the signal ratio in the repeat runs, not every such curve was filed as active; the % refers to the signal ratio); details: GR-bla HeLa, beta-lactamase reporter ratio, 18 h; activation: at 62.4 µM (top of the series)
How it was run: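 Reporter read-out: fluorescence intensity following 2 h room-temperature LiveBLAzer B/G FRET substrate loading. Prior step: GR-bla HeLa cells held 4 h, then treated 18 h at 37 C.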

[14] = qHTS assay for small molecules that induce genotoxicity in human embryonic kidney cells expressing luciferase-tagged ATAD5 (AID 651632); note: nearly all actives have a fitted effect of over 15% in size
How it was run: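 Reporter cells (HEK293T) express luciferase-tagged ATAD5, a protein that accumulates after DNA damage. Treat 16 hr at 37C/5% CO2, add Amplite, wait 30 min at RT, and read luminescence.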

[15] = qHTS assay to test for compound auto fluorescence at 535 nm (green) in HepG2 cells (AID 720675)
[16] = qHTS assay to test for compound auto fluorescence at 535 nm (green) in HEK293 cell free culture (AID 720682)
How it was run: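 Read-out: 485/535 nm fluorescence intensity, calibrated against fluorescein. Medium only (DMEM + 10% FBS, no cells); test compound or DMSO vehicle added by pintool before plate reading.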

[17] = qHTS assay for small molecule agonists of the p53 signaling pathway - cell viability (AID 651633; calls by dose curve; note: nearly all actives have a fitted effect of over 30% in size; note: potency is the fitted concentration of half-maximal effect)
How it was run: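 p53RE-bla cells were treated with compound for 16 hours at 37 C. Cytotoxicity was then measured as CellTiter-Glo luminescence after 30 min at room temperature.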

[18] = qHTS assay to test for compound auto fluorescence at 535 nm (green) in HEK293 cells (AID 720680)
[19] = target: Glucocorticoid receptor (Homo sapiens) (UniProt P04150); test: qHTS assay to identify small molecule antagonists of the glucocorticoid receptor (GR) signaling pathway (AID 720692; active = well fitted inhibition curve with a large enough effect in the signal ratio in the repeat runs, not every such curve was filed as active; the % refers to the signal ratio; note: potency is the fitted concentration of half-maximal effect)
How it was run: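 Dexamethasone (5 nM final) stimulated a stably integrated GRE-beta-lactamase reporter in HeLa cells during 18 h co-incubation with compounds; signal was quantified as fluorescence intensity of B/G FRET substrate after 2 h.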

Glucocorticoid receptor (Homo sapiens), sequence (P04150 whole entry, looked up): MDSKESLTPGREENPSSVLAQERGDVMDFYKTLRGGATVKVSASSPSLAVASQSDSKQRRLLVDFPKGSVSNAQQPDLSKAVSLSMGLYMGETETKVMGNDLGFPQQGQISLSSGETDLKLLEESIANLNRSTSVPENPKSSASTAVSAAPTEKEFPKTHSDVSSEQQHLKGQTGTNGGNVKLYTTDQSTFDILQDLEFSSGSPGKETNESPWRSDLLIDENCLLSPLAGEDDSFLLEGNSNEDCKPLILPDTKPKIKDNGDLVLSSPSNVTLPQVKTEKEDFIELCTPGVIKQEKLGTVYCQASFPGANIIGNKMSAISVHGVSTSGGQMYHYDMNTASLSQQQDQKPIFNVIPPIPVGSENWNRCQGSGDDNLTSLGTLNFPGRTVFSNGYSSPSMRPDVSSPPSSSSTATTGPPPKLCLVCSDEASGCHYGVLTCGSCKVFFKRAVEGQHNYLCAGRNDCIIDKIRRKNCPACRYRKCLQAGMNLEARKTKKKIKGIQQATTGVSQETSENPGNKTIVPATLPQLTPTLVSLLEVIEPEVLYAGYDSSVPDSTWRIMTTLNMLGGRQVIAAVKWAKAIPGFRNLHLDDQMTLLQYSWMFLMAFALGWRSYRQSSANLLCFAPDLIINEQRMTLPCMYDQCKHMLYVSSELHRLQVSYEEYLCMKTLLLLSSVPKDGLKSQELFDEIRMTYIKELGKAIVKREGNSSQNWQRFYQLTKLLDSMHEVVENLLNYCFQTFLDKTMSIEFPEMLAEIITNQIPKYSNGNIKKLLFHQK

CCCCOc1ccc(C(=O)CCN2CCCCC2)cc1
Potency [1]: inactive
Potency [2]: inactive
Potency [3]: inactive
fluorescence, relative to Rose Bengal [4]: 0.0479% [at 18.6 µM]
fluorescence, % of triamterene [5]: 0.101% [at 18.6 µM]
fluorescence, % of fluorescent control [6]: -0.0275% [at 18.6 µM]
fluorescence, % of fluorescent control [7]: 0.0618% [at 18.6 µM]
fluorescence, % of fluorescent control [8]: -0.0248% [at 18.6 µM]
fluorescence, % of Rose Bengal [9]: -0.355% [at 18.6 µM]
fluorescence, % of fluorescent control [10]: 0.0259% [at 18.6 µM]
fluorescence, % of fluorescein control [11]: 0.0663% [at 18.6 µM]
fluorescence, % of fluorescent control [12]: -0.165% [at 18.6 µM]
Potency [13]: inactive

NC1(c2ccc(-c3nc4ccn5c(=O)[nH]nc5c4cc3-c3ccccc3)cc2)CCC1
Potency [14]: inactive
Potency [2]: inactive
Potency [3]: 13.3 µM (active)
Potency [4]: inactive
Potency [15]: inactive
Potency [6]: inactive
Potency [16]: inactive
Potency [8]: inactive
Potency [9]: inactive
Potency [10]: inactive
Potency [11]: inactive
Potency [12]: inactive
Potency [13]: inactive

NCCCC(O)(P(=O)(O)O)P(=O)(O)O
Potency [17]: inactive
Potency [1]: inactive
Potency [2]: inactive
Potency [3]: inactive
Potency [4]: inactive
Potency [15]: inactive
Potency [6]: inactive
Potency [18]: inactive
Potency [16]: inactive
Potency [8]: inactive
Potency [9]: inactive
Potency [10]: inactive
Potency [11]: inactive
Potency [12]: inactive
Potency [13]: inactive
Potency [19]: inactive

Cc1c(-c2ccc(O)cc2)n(Cc2ccc(OCCN3CCCCCC3)cc2)c2ccc(O)cc12
Potency [2]: inactive
Potency [3]: 10.6 µM (active)
Potency [4]: inactive
Potency [15]: inactive
Potency [5]: inactive
Potency [6]: inactive
Potency [18]: inactive
Potency [7]: inactive
Potency [8]: inactive
Potency [9]: inactive
Potency [10]: inactive
Potency [11]: inactive
Potency [12]: inactive

C=C(c1ccc(C(=O)O)cc1)c1cc2c(cc1C)C(C)(C)CCC2(C)C
Potency [14]: inactive
Potency [2]: inactive
Potency [3]: 9.44 µM (active) and 21.7 µM (active)
Potency [4]: inactive
Potency [15]: inactive
Potency [6]: inactive
Potency [18]: inactive
Potency [7]: inactive
Potency [16]: inactive
Potency [8]: inactive
Potency [9]: inactive
Potency [10]: inactive
Potency [11]: inactive
Potency [12]: inactive
Potency [19]: 9.77 µM (active)

O=C1c2c(O)ccc(O)c2C(=O)c2c(NCCNCCO)ccc(NCCNCCO)c21
Potency [17]: 4.52 µM (active)
Potency [1]: 9.02 µM (active)
Potency [2]: inactive
fluorescence, relative to Rose Bengal [4]: 0.231% [at 18.6 µM]
fluorescence, % of fluorescein control [15]: -0.149% [at 18.6 µM]
fluorescence, % of triamterene [5]: -0.405% [at 18.6 µM]
fluorescence, % of fluorescent control [6]: -1.36% [at 18.6 µM]
fluorescence, % of fluorescein [18]: 0.0058% [at 18.6 µM]
fluorescence, % of fluorescent control [7]: -0.133% [at 18.6 µM]
fluorescence, % of fluorescent control [8]: -0.213% [at 18.6 µM]
fluorescence, % of Rose Bengal [9]: -0.463% [at 18.6 µM]
fluorescence, % of fluorescent control [10]: -0.123% [at 18.6 µM]
fluorescence, % of fluorescein control [11]: -0.22% [at 18.6 µM]
fluorescence, % of fluorescent control [12]: -0.0158% [at 18.6 µM]

Clc1ccc(C(Cn2ccnc2)OCc2ccsc2Cl)c(Cl)c1 (configuration not stated)
Potency [14]: inactive
Potency [2]: inactive
Potency [4]: inactive
Potency [15]: inactive
Potency [6]: inactive
Potency [18]: inactive
Potency [7]: inactive
Potency [16]: inactive
Potency [8]: inactive
Potency [9]: inactive
Potency [10]: inactive
Potency [11]: inactive
Potency [12]: inactive

CN1[C@@H]2CC[C@@H]1CC(OC(=O)C(CO)c1ccccc1)C2 (some centres not stated)
Potency [2]: inactive
Potency [3]: inactive
Potency [4]: inactive
Potency [5]: inactive
Potency [6]: inactive
Potency [18]: inactive
Potency [7]: inactive
Potency [16]: inactive
Potency [8]: inactive
Potency [9]: inactive
Potency [10]: inactive
Potency [11]: inactive
Potency [12]: inactive
Potency [13]: inactive
Potency [19]: inactive
